The source of these data is PubChem BioAssay (NCI).

What all share (experiment): NCI-60 one-dose screen, 48 h (100 = growth as untreated, 0 = no growth, -100 = all killed)
Test [1] relates to NCI-H23 lung. The settings on record: 10 µM unless noted.
Test [2] relates to NCI-H226 lung. The settings on record: 10 µM unless noted.
Test [3] relates to NCI-H322M lung. The settings on record: 10 µM unless noted.
The test system of test [4] is HOP-62 NSCLC. The settings on record: 10 µM unless noted.
In test [5] the test system is NCI-H460 lung. The settings on record: 10 µM unless noted.
Test [6] has as its system HOP-92 NSCLC. The settings on record: 10 µM.
Test [7] concerns NCI-H522 lung. The settings on record: 10 µM unless noted.
Test [8] has as its system A549/ATCC NSCLC. The settings on record: 10 µM unless noted.
In test [9] the test system is 786-0 renal. The settings on record: 10 µM unless noted.
The test system of test [10] is COLO 205 colon. The settings on record: 10 µM unless noted.

The structures appear in SMILES notation. Compounds without any hit were thinned out: in the full panel of roughly 83,000, 20% have a hit.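 Growth was measured after 48 h exposure to one concentration of compound in 96-well plates. Values under 10 count as active.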 Unmarked numbers belong to inactive results. Calls of active or inactive are those of the source.

For the molecule `N#Cc1cccc(CN2CCC3=C(C2)C(=O)N(Cc2ccc(Cl)cc2)C2=NCCCN23)c1`, the growth in test [1] is 28.4%; in [2], 39.9%; in test [3], 48.8%; in [4] it was 26%; in test [5], 18.9%; in test [6], 26.1%. Moreover, the growth in test [7] is 14.4%; in test [8], 29%; in test [9] it was 44.4%; in [10], -31% (active).

For the molecule `COc1ccc(C(=O)c2c(N)c(C#N)cn2-c2ccccc2OC)cc1`, the growth in test [1] is 32.8%; in test [2], 60.5%; in test [3], 75.2%; in test [4], 56.3%; in [5] it was 17.4%; in [6] it was 52.5%. Besides, the growth in test [7] was -1.29% (active); in [8], 53.4%; in test [9], 43.7%; in test [10], 38.5%.

With `COc1cc2c(cc1OC)C(Sc1ccc(C)cc1)c1c(nc(N)c(C#N)c1N)O2` (stereo not given), the growth in test [1] was -74.1% (active); in [2], -1.22% (active); in test [3], -93.9% (active); in test [4] it was -1.58% (active); in test [5] it was -54.9% (active); in [6] it was -31.8% (active). Moreover, the growth in [7] was -29% (active); in test [8], -38% (active); in test [9] it was -78.9% (active); in test [10] it was -28.5% (active).

In the case of `Nc1ncc(-c2ccc3ncnc(Nc4cccc(Cl)c4F)c3c2)cn1`, the growth is 72.8% in [1]; 66.6% in [2]; 11% in test [3]; 47.5% in [4]; 62.2% in test [5]; 31.3% in test [6]. The growth in test [7] is 32.2%; in test [8] it was 51.9%; in test [9], 43.5%; in test [10] it was 86.4%.

As to `COc1ccc(-n2c(/C=C3\C(=O)Nc4ccccc43)ccc2CO)cc1`, the growth in [1] is 104%; in test [2], 95.3%; in test [3], 104%; in [4], 95.1%; in test [5] it was 113%; in test [6], 91.5%. The growth in test [7] is 89.6%; in test [8] it was 97%; in test [9], 99.1%; in [10], 114%.

As for `C=CCn1c(-c2nc3ccc(C(=C(C#N)C#N)c4ccccc4)cc3[nH]2)cc2cc(Br)ccc21`, the growth in test [1] is 46.9%; in test [2], 66.4%; in [3], 70.6%; in [4] it was 59.5%; in test [5], 42.2%; in [6], 63%. Further, the growth was 60.2% in test [7], 51.7% in test [8], 59.2% in test [9] and 65.3% in test [10].

Regarding `CS(=O)(=O)Nc1cc(-c2ccc3ncc(C#N)c(NCc4ccccc4F)c3c2)cnc1Cl`, the growth in test [1] is 1.49% (active); in [2] it was 14.6%; in test [3], 12.9%; in [4] it was 0.205% (active); in test [5] it was 5.08% (active); in [6], -10.9% (active). Also, the growth in [7] was 14.1%; in test [8], 7.89% (active); in test [9] it was 11.4%; in test [10] it was -24.7% (active).

Regarding `Oc1ccc(CSc2nnc(-c3ccc(Cl)cc3)n2-c2ccccc2)c2cccnc12`, the growth in test [1] is 31.2%; in [2], 50.9%; in test [3] it was 41.6%; in test [4], 16.9%; in test [5], 2.03% (active); in test [6], 16.3%. For the same molecule, the growth was 36.4% in [7], 26% in test [8], 44.2% in test [9] and 88.9% in [10].

Regarding `COc1ccc(COc2ccc(/C=C3\C(=O)Nc4ccccc43)cc2OC)cc1`, the growth in [1] is 103%; in test [2] it was 103%; in test [3], 106%; in [4], 100%; in test [5], 103%; in test [6], 101%. The growth was 93.4% in test [7], 109% in [8], 105% in test [9] and 123% in test [10].

Regarding `NC(N)=Nc1ccc(Oc2cccc(NC(N)=Nc3ccc(Cl)c(C(F)(F)F)c3)c2)cn1`, the growth in test [1] was 39.4%; in test [2], 71.9%; in test [3], 37.9%; in test [4] it was 52.1%; in test [5], 19.9%; in test [6], -1.32% (active). Further, the growth in test [7] was 9.96% (active); in test [8], 42.6%; in test [9] it was 70.3%; in test [10], 22.7%.

Turning to `COc1ccc(/C=N/NC(=O)c2cn(C3CC3)c3c(OC)c(N4CC5CCCNC5C4)c(F)cc3c2=O)cc1` (stereo not given), the growth in test [1] is 85.7%; in [2], 99%; in test [3] it was 89.7%; in test [4], 101%; in test [5], 92%; in [6], 74.5%. The growth in test [7] is 102%; in test [8] it was 98.5%; in [9] it was 84.2%; in [10], 95.1%.

As for `CN(C)CCNC(=O)c1ccc(-c2nc3ccc4[nH]ncc4c3c3c2CCC3)cc1`, the growth in [1] was -15.2% (active); in test [2], 10.8%; in test [3], 6.34% (active); in test [4], 5.66% (active); in [5], 1.65% (active); in test [6] it was -29.8% (active). Besides, the growth was -40.6% (active) in test [7], 7.96% (active) in test [8], 12% in [9] and -11.6% (active) in test [10].

As for `C#Cc1nc(/C=C/C(=O)c2nccn2C)cs1`, the growth in [1] was -69.3% (active); in [2], 4.67% (active); in test [3], 28.5%; in [4] it was -44.9% (active); in test [5], -47.2% (active); in test [6], -71% (active). The growth in test [7] was -60.1% (active); in test [8], -3.96% (active); in test [9], -65.9% (active); in test [10], -30.6% (active).

`C#Cc1nc(C(=O)NCCC(=O)Nc2ccc(NC(=O)c3ccc(/C=C/C(=O)c4nccn4C)cc3)cc2)cs1`: the growth in test [1] was 33.1%; in test [2], 74.9%; in test [3], 62.2%; in [4], 24.1%; in [5], 33.9%; in test [6] it was 120%. Also, the growth in [7] is 14.9%; in test [8], 55.8%; in test [9], -59.8% (active); in [10], 56.1%.

Take `O=C(/C=C/c1ccc(F)cc1)c1ccc(O)cc1`: the growth in test [1] was 95.6%; in test [2], 105%; in [3], 121%; in [4], 107%; in test [5] it was 103%; in [6], 109%. In addition, the growth in test [7] was 90.1%; in [8], 92.2%; in [9] it was 95.2%; in test [10], 112%.

With `NC(N)=Nc1ccc(Oc2cccc(NC(N)=Nc3ccc(I)cc3F)c2)cc1`, the growth in test [1] is 77.4%; in test [2] it was 88.2%; in [3], 80.4%; in test [4] it was 76.4%; in test [5] it was 65.9%; in [6], 39%. For the same molecule, the growth in test [7] was 66.8%; in test [8], 68.7%; in test [9] it was 86.4%; in test [10] it was 48.9%.

As for `Cc1cc(C)n(C(=O)c2sc(=S)n(-c3ccccc3)c2N=Nc2c(N)n[nH]c2N)n1`, the growth in test [1] was 104%; in test [2], 102%; in test [3], 101%; in [4] it was 103%; in test [5] it was 108%; in test [6], 114%. For the same molecule, the growth in [7] is 93.2%; in test [8], 102%; in [9], 111%; in [10] it was 109%.

Take `O=S(=O)(NCCCNc1nccc(-c2[nH]c(-c3ccccc3)nc2-c2ccc(Cl)c(O)c2)n1)c1cccc(F)c1`: the growth in [1] was 65.5%; in test [2], 62.8%; in test [3], 87.9%; in [4], 75.2%; in [5], 55.2%; in test [6] it was 85.5%. Moreover, the growth in test [7] is 54.2%; in test [8], 65.2%; in test [9] it was 100%; in test [10], 87.9%.

On to `CNC(=O)c1cc(-c2ccc(NS(=O)(=O)c3ccc(C)cc3)cc2)nc2cccnc12`, for which the growth was 103% in [1]; 88.7% in test [2]; 110% in test [3]; 99.7% in [4]; 107% in test [5]; 103% in [6]. The growth in test [7] was 91.6%; in [8] it was 104%; in test [9], 110%; in [10], 116%.

As to `NC(N)=Nc1ccc(Oc2cccc(NC(N)=Nc3ccc(Br)c(C(F)(F)F)c3)c2)cc1`, the growth was 54.4% in [1]; 68.6% in test [2]; 57.8% in [3]; 53.3% in [4]; 24.3% in test [5]; 10.5% in test [6]. In addition, the growth in test [7] is 35.7%; in test [8], 41.7%; in test [9], 76.5%; in [10] it was 27.9%.

In the case of `Nc1ccccc1NC(=O)c1ccc(NC(=O)C/C=C/c2cccnc2)cn1`, the growth in [1] is 22.7%; in test [2], 25.1%; in test [3], 35.9%; in [4], 27.1%; in test [5] it was 31.6%; in test [6], -7.8% (active). Also, the growth in test [7] is 0.109% (active); in test [8], 33.5%; in test [9], 31.9%; in test [10], -21.9% (active).

For `CN1CCN(Cc2ccc(NC(=O)c3cncc(C#Cc4cnc5ccc(OCC6(C)COC6)nn45)c3)cc2C(F)(F)F)CC1`, the growth in test [1] is -76.2% (active); in test [2], -62.4% (active); in test [3], -81.2% (active); in test [4] it was -69.4% (active); in test [5], -77.5% (active); in test [6] it was -70.6% (active). Moreover, the growth in [7] is -28.3% (active); in [8], -43.8% (active); in [9], -55.4% (active); in test [10] it was -58.5% (active).

As for `CCCCNNC(=O)c1ccc(-c2cccc(F)c2F)cc1`, the growth in test [1] was 38.1%; in test [2], 39.5%; in test [3], 42.4%; in [4], 28.5%; in test [5] it was 30%; in test [6] it was -3.72% (active). Further, the growth in test [7] was 4.69% (active); in test [8], 34.2%; in test [9] it was 50.8%; in [10], 4.96% (active).

For the molecule `Nc1ccccc1NC(=O)c1ccc(NC(=O)C/C=C/c2cccnc2)cc1`, the growth in [1] was 41.6%; in test [2], 46.6%; in test [3], 47.6%; in test [4] it was 36.5%; in [5] it was 46.8%; in [6], 11.3%. Besides, the growth in test [7] is 7.23% (active); in test [8] it was 47.2%; in [9], 53.3%; in [10], 10.3%.

For `NC(N)=Nc1ccc(Oc2ccc(Nc3ccc(Cl)c(C(F)(F)F)c3)cc2)cc1`, the growth in test [1] is 11.8%; in test [2], 48.9%; in test [3] it was 68.5%; in test [4] it was 76.4%; in test [5], -0.702% (active); in [6] it was 34.1%. Moreover, the growth in [7] was 18.2%; in [8] it was 31.1%; in [9], 34.6%; in [10] it was 20%.
